In PubChem BioAssay AID485317 (Broad Institute, 2010) one finds inhibition data, which are given here for 24 molecules.

In all, about 290,000 compounds went through this assay and about 11,000 (3.8%) were called active. This is one part of a sample in which actives are shown more often than they occur. A number with no mark means an inactive call.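 Rule for the calls: active = mean replicate inhibition above about 79%, with every replicate also reaching it (limit read from the data); inconclusive = only one of the two criteria met; inactive = mean below limit and not every replicate reaching it.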

Sequence of FAD-linked sulfhydryl oxidase ALR (Homo sapiens) (P55789 whole entry, looked up): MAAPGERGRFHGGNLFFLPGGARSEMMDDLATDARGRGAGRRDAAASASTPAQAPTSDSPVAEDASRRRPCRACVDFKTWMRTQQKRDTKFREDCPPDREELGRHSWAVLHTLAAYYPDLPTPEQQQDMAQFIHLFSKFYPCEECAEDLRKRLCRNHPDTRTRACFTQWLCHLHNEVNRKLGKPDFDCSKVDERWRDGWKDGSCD

This assay addresses FAD-linked sulfhydryl oxidase ALR (Homo sapiens) (UniProt P55789). As to the kind of experiment: inhibitors of human ALR sulfhydryl oxidase, primary screen, biochemical, H2O2 detection, HRP-luminol luminescence, single point (AID 485317). As to conditions: purified ALR, DTT oxidation, active compounds read high, concentration not given here.
With `Cc1ccc(C2(C)NC(=O)N(CC(=O)N3CC(=O)Nc4ccccc43)C2=O)cc1` (centres undefined), the inhibition is 0.292%.
For the molecule `O=C(Nc1cccc([N+](=O)[O-])c1)Nn1cnnc1`, the inhibition is -12.6%.
For `COc1ccc(NC(=O)N(C)C[C@H]2Oc3ccc(NC(=O)C4CC4)cc3C(=O)N([C@H](C)CO)C[C@@H]2C)cc1`, the inhibition was -0.429%.
Turning to `Nc1nc(SCC(=O)Nc2ccc(Cl)c([N+](=O)[O-])c2)n[nH]1`, the inhibition is -3.76%.
Then `Cc1cnc(NC(=O)c2ccc(Cl)nc2)s1`, with -5.29%; and `Cc1ccc(C)c(Cn2nnc3c(=O)[nH]c(C(=O)Nc4ccc(F)cc4)nc32)c1`, with 95.6% (active).
Then `CN(CC(=O)Nc1c(Cl)cccc1Cl)C(=O)CC1OC(=O)c2ccccc21` (centres undefined), with 1.28%; and `Cc1oc2nc(SCC(=O)NCc3cccnc3)nc(N)c2c1C`, with -4.94%; and `Cc1ccc(C(=O)NC(=S)NCc2cccnc2)cc1`, with 24.9%.
With `O=C(Nc1ccc(S(=O)(=O)N2CCCCC2)cc1)C1CCN(C(=O)c2ccc(F)cc2)CC1` the figure was -0.325%; with `COc1cc(C(=O)NCC(c2ccco2)N2CCCC2)ccc1OCc1ccccc1` (centres undefined), -2.39%; with `COc1cccc(NC(=O)Cn2c3ccc(F)cc3c3nc4n(c(=O)c32)CCS4)c1`, -3.06%.
As for `CCCCN(CC)CCCNC(=O)c1ccc(CSc2nc3ccncc3[nH]2)cc1`, the inhibition is 98.4% (active).
With `CCc1nnc(NC(=O)c2cc(S(=O)(=O)N3CCCCC3)ccc2C)s1` the figure was -5.04%.
With `COc1ccc(CNC(=O)CSc2n[nH]c(N)n2)cc1OC` the figure was 4.3%; with `Cc1[nH]n(C(N)=S)c(=O)c1N=Nc1ccc(Cl)cc1Cl`, 96.2% (active).
Turning to `CN(CC(=O)Nc1ccc(F)c(F)c1F)C(=O)Cn1cnc2c1c(=O)n(C)c(=O)n2C`, the inhibition was -6.05%.
`Cc1nc2nc(C)c(CCC(=O)N3CCN(c4ccccc4)CC3)c(C)n2n1`: the inhibition was 92.8% (active).
Then `N#Cc1cccc(Nc2c3c(nc4ccccc24)CCCC3)c1`, with -9.75%.
Then `CCCN(CC(=O)Nc1ccccc1C)C(=O)c1ccc2[nH]c3c(c2c1)CC(C)CC3` (centres undefined), with -1.42%; and `COc1ccc(-c2nc3cnccn3c2NC2CCCCC2)cc1-c1cccc(Cl)c1`, with 3.7%; and `Fc1ccc(NC(=S)N2CCc3[nH]c4ccccc4c3C2)cc1`, with 3.4%.
With `COc1ccc(S(=O)(=O)N2CCN(CC(=O)N3CCOCC3)CC2)cc1OC` the figure was -0.297%; with `COC(=O)c1[nH]c2ccccc2c1NC(=O)CN1CCCc2ccccc21`, -3.93%.
